# From PubChem BioAssay (Tox21)
# Records with an inconclusive call do not appear. The source made the active and inactive calls. The call rests on the fitted dose curve; in most records, active means well fitted activation curve with a large enough effect in the signal ratio in the repeat runs (not every such curve was filed as active); inconclusive means weak or mixed curves, or effect the other way; inactive means flat fitted curve, though single readings scatter; the % refers to the signal ratio.
# Assay: qHTS assay to identify small molecule agonists of the endoplasmic reticulum stress response signaling pathway (AID 1159516)
# Conditions: ESRE-bla HeLa, ER stress beta-lactamase reporter, 5 h; series mostly up to 61 µM; activation: at the top concentration
# Source text: National Center for Advancing Translational Sciences [NCATS]
# NIH Chemical Genomics Center [NCGC]
# U.S. Environmental Protection Agency [EPA]
# National Institutes of Environmental Health Sciences [NIEHS]
# National Toxicology Program [NTP]
# U.S. Food and Drug Administration [FDA]
# Endoplasmic Reticulum (ER) plays an important role in cellular signaling, protein folding/maturation, stress response, lipid biosynthesis, calcium storage and release etc. Under stress conditions, proteins in ER misfold or unfold, and leading to the expression of ER stress responsive genes. ER stress has been associated with a variety of pathophysiological conditions such as cancer, inflammation, neurodegenerative diseases, diabetes, ischemic heart disease etc. To identify the compounds that induce ER stress response, an ER stress reporter cell line, CellSensor ESRE-bla HeLa (Life Technologies, Carlsbad, CA) containing a beta-lactamase reporter gene under control of the Endoplasmic reticulum Stress Response Element (ESRE) was used to screen Tox21 10K compound library.
# Tox21 Assay Protocol Summary:
# ESRE-bla HeLa cells were dispensed at 1,500 cells/6 uL of assay medium per well into black wall/clear-bottom 1536-well plates using a Multidrop Combi (ThermoFisher Scientific, Waltham, MA) dispenser. After the assay plates were incubated at 37 C and 5% CO2 for an overnight, 23 nL of compounds dissolved in DMSO, positive controls or DMSO only was transferred to the assay plate by a Pintool station (Kalypsys, San Diego, CA). The assay plates were incubated at 37 C and 5% CO2 for 5 hr. One uL of LiveBLAzer B/G FRET substrate (Life Technologies) was added using a Flying Reagent Dispenser (Aurora Discovery, San Diego, CA) and the plates were incubated at room temperature for 2 hr. Fluorescence intensity (405 nm excitation, 460 nm and 530 nm emissions) was measured using an Envision plate reader (PerkinElmer, Shelton, CT).
# On the % scale 0 is the no-effect control and ±100 the full control effect.
row,SMILES,activation
1,NC(=O)NS(=O)(=O)c1ccc(Cl)cc1,-0.844% (inactive)
2,Cc1cc2c(s1)Nc1ccccc1N=C2N1CCN(C)CC1,-0.466% (inactive)
3,Cc1ccc([N+](=O)[O-])c(N)c1,-5.65% (inactive)
4,C=CCCC=C,-0.365% [at 78.8 µM] (inactive)
5,Cc1cc(NS(=O)(=O)c2ccc(N)cc2)nc(C)n1,-1.33% (inactive)
6,CN(C)CCOc1ccccc1Cc1ccccc1,4.16% (inactive)
7,ICCc1ccccc1,0.322% (inactive)
8,CC1(C)C(=O)N(Cl)C(=O)N1Br,-2.29% (inactive)
9,CN1CCN(C2=Nc3ccccc3Oc3ccc(Cl)cc32)CC1,0.0576% (inactive)
10,Cc1onc(-c2ccccc2)c1C(=O)Cl,0.158% (inactive)
11,CCOc1ccc2nc(N)sc2c1,0.751% (inactive)
12,CC1=C(CC(=O)O)c2cc(F)ccc2/C1=C\c1ccc(S(C)(=O)=O)cc1,-3.19% (inactive)
13,CCN(CC)C(=O)N(CC)CC,0.854% (inactive)
14,CC1=CC(=O)CC(C)(C)C1=O,-0.0559% [at 78.8 µM] (inactive)
15,Nc1ccc2ccccc2c1S(=O)(=O)O,0.336% [at 78.8 µM] (inactive)
16,CC(CNC1CCCCC1)OC(=O)c1ccccc1 (stereo not given),-3.82% (inactive)
17,CC(C)OC(C)C,0.85% [at 78.8 µM] (inactive)
18,O=Cc1ccc(F)c(Br)c1,-1.08% (inactive)
19,CC(=O)OC1C2(C)CCC(C2)C1(C)C (stereo not given),-0.479% (inactive)
20,CN(CCCN1c2ccccc2CCc2ccccc21)CC(=O)c1ccc(Cl)cc1,-0.898% (inactive)

row,SMILES,activation
1,Oc1ccccc1C=NCc1ccccc1,-0.588% (inactive)
2,CC(C)NCC(O)COc1ccc(CCOCC2CC2)cc1 (stereo not given),5.11% (inactive)
3,C=CCc1cc(OC)c(O)c(C(=O)NCCO)c1,-3.12% (inactive)
4,CC(=O)Nc1ccc(C)c(Cl)c1,-2.46% (inactive)
5,N#CSCC(=O)O,0.566% (inactive)
6,CN(C)Cc1ccccc1,0.287% [at 78.8 µM] (inactive)
7,C=CCCCCCCCCO,0.495% (inactive)
8,CC(C)O,-0.921% [at 78.8 µM] (inactive)
9,CCCCNC(=S)NCCCC,-8.04% (inactive)
10,O=C1N(c2ccccc2)c2ccccc2C1(Cc1ccncc1)Cc1ccncc1,0% (inactive)
11,CN1CCN(N)CC1,-0.738% (inactive)
12,CCN(CC)CC1CCCCN1CC(=O)N1c2ccccc2C(=O)Nc2cccnc21 (stereo not given),2.46% (inactive)
13,CC1CN(c2ccccc2)NC1=O (stereo not given),-2.93% (inactive)
14,CC(C)=CCCC(C)CCOC=O (stereo not given),1.34% (inactive)
15,CCN(CCCc1ccccc1)CCCc1ccccc1,-0.437% (inactive)
16,COc1cc2c(cc1N)oc1ccccc12,-2.13% [at 78.8 µM] (inactive)
17,CCOC(=O)[C@H](CCc1ccccc1)N[C@@H](C)C(=O)N1Cc2cc(OC)c(OC)cc2C[C@H]1C(=O)O,-0.601% (inactive)
18,OCC(CBr)(CBr)CBr,-4.4% (inactive)
19,CC(Oc1c(Cl)cccc1Cl)C1=NCCN1 (stereo not given),-6.36% (inactive)
20,CC(=O)N[C@@H](CC(C)C)C(=O)O,0.37% (inactive)
